In article PMC10812921, “Transcriptional Coactivator BOB1 (OBF1, OCA-B) Modulates the Specificity of DNA Recognition by the POU-Domain Factors OCT1 and OCT2 in a Monomeric Configuration” one finds binding signal data, which are given here for 40 sequences.

The target in the first assay is POU1 (OCT1 POU domain);BOB1 (OBF1, OCA-B) (human;human, UniProt P14859;Q16633 260-458;1-256, |). In words: EMSA-SELEX-seq; with BOB1 (ternary complex band); 20 mM Tris-HCl pH 7.6, 140 mM NaCl, 10% glycerol, 0.5 mM EDTA, 0.05% Triton X-100, 0.1 mg/mL BSA, 0.1 mg/mL poly(dI-dC), 5 mM DTT, room temperature, 20 min; high values mean tight binding. The note with it: protein: recombinant;recombinant; copies: 1;1; dsDNA, one strand shown. In a few lines:
(§1)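 Binding preference means the percentage of sequenced 8-mers matching a motif pattern. Tagged POU-domain proteins (30 ng), expressed in E. coli BL21, purified under denaturing conditions and renatured, were mixed with 300 ng of a PCR-amplified double-stranded random 35-nt library, with or without 28 ng coactivator protein, for 20 min at RT in 20 μL Tris–HCl pH 7.6 binding buffer. Selection was repeated over four rounds of excising complex bands from native 6% PAGE, eluting and PCR amplification, followed by Illumina sequencing.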
A general note: Mobility shift assays separate free from complexed probe on a gel.
For ATCGTAAC, the binding signal is 0.0238 % of ANNNNAAN 8-mers.
The same measure, in the same setting: with AAATAAAG the figure was 0.168 % of ANNNNAAN 8-mers; with ACAAAAAC, 0.0706 % of ANNNNAAN 8-mers.
In the case of ATATCAAA, the binding signal was 0.0823 % of ANNNNAAN 8-mers.
The same measure, in the same setting: the figure for ATAGCAAA is 0.078 % of ANNNNAAN 8-mers; for AGATAAAG it is 0.0359 % of ANNNNAAN 8-mers.
Still for that read-out and setting: with AGACCAAG the figure was 0.0164 % of ANNNNAAN 8-mers; with ACCAGAAT, 0.0293 % of ANNNNAAN 8-mers; with AGCATAAT, 0.0757 % of ANNNNAAN 8-mers.
Still for that read-out and setting: the figure for AAAGGAAT is 0.0901 % of ANNNNAAN 8-mers; for ATGTGAAG it is 0.046 % of ANNNNAAN 8-mers; for AAGGGAAC it is 0.0363 % of ANNNNAAN 8-mers.
Regarding AGGTAAAA, the binding signal was 0.146 % of ANNNNAAN 8-mers.
As to ACGTCAAG, the binding signal was 0.0203 % of ANNNNAAN 8-mers.
The same measure, in the same setting: the figure for AAGACAAC is 0.0195 % of ANNNNAAN 8-mers; for AGATTAAT it is 0.0901 % of ANNNNAAN 8-mers.
Still for that read-out and setting: the figure for ATTTTAAG is 0.0964 % of ANNNNAAN 8-mers; for ACTTCAAA it is 0.0336 % of ANNNNAAN 8-mers.
Regarding AATCCAAG, the binding signal was 0.0425 % of ANNNNAAN 8-mers.
On to AGGGCAAG, for which the binding signal was 0.0332 % of ANNNNAAN 8-mers.
For AGGGGAAA, the binding signal was 0.109 % of ANNNNAAN 8-mers.
Turning to ACCGCAAA, the binding signal is 0.018 % of ANNNNAAN 8-mers.
As for ATCGCAAA, the binding signal is 0.0816 % of ANNNNAAN 8-mers.
The same measure, in the same setting: with AAGGAAAC the figure was 0.0511 % of ANNNNAAN 8-mers; with ATTTCAAT, 0.174 % of ANNNNAAN 8-mers; with ACCAGAAA, 0.0254 % of ANNNNAAN 8-mers.
On the same count and under the same terms, the figure for ATTGTAAT is 0.116 % of ANNNNAAN 8-mers; for ACATGAAC it is 0.0304 % of ANNNNAAN 8-mers.
Still for that read-out and setting: the figure for ACGAGAAG is 0.0269 % of ANNNNAAN 8-mers; for ATATAAAT it is 0.108 % of ANNNNAAN 8-mers; for AAACTAAA it is 0.0523 % of ANNNNAAN 8-mers.
For the sequence ACACTAAT, the binding signal is 0.0316 % of ANNNNAAN 8-mers.
On to AACGTAAG, for which the binding signal was 0.0336 % of ANNNNAAN 8-mers.
Turning to AGGCAAAA, the binding signal was 0.454 % of ANNNNAAN 8-mers.
In the case of ACTGAAAC, the binding signal is 0.0238 % of ANNNNAAN 8-mers.
Still for that read-out and setting: with ACGTTAAC the figure was 0.0234 % of ANNNNAAN 8-mers; with AACATAAG, 0.041 % of ANNNNAAN 8-mers.
Still for that read-out and setting: with ATTTGAAC the figure was 0.0745 % of ANNNNAAN 8-mers; with ACACCAAA, 0.0121 % of ANNNNAAN 8-mers; with AAGCCAAT, 0.0261 % of ANNNNAAN 8-mers.

In another assay the target is T1, POU2 (OCT2 POU domain);BOB1 (OBF1, OCA-B) (human;human, UniProt P09086;Q16633 175-386;1-256, |).
T1 sequence 1: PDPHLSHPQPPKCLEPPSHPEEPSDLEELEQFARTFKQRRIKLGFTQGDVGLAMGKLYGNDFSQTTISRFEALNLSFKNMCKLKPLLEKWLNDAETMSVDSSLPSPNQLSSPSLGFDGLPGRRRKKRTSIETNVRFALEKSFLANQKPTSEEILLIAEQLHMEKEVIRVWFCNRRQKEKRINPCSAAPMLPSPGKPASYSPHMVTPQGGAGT
T1 sequence 2: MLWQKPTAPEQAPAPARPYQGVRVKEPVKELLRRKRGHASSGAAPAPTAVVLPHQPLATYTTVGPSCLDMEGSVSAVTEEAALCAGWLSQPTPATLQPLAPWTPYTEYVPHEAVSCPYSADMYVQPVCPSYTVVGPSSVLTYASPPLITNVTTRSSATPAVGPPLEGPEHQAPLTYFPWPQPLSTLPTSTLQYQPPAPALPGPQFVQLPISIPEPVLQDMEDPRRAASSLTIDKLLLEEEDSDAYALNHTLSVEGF
Described as above. To be noted: protein: recombinant;recombinant; copies: 1;1; dsDNA, one strand shown. In outline: as §1
As for ATCGTAAC, the binding signal was 0.0322 % of ANNNNAAN 8-mers.
The same measure, in the same setting: the figure for AAATAAAG is 0.171 % of ANNNNAAN 8-mers.
On the same count and under the same terms, the figure for ACAAAAAC is 0.0405 % of ANNNNAAN 8-mers; for ATATCAAA it is 0.0726 % of ANNNNAAN 8-mers; for ATAGCAAA it is 0.0454 % of ANNNNAAN 8-mers.
For the sequence AGATAAAG, the binding signal was 0.0281 % of ANNNNAAN 8-mers.
Same read-out and setting: with AGACCAAG the figure was 0.014 % of ANNNNAAN 8-mers.
The same measure, in the same setting: the figure for ACCAGAAT is 0.0363 % of ANNNNAAN 8-mers; for AGCATAAT it is 0.106 % of ANNNNAAN 8-mers; for AAAGGAAT it is 0.0925 % of ANNNNAAN 8-mers.
With ATGTGAAG, the binding signal is 0.0429 % of ANNNNAAN 8-mers.
Still for that read-out and setting: the figure for AAGGGAAC is 0.0305 % of ANNNNAAN 8-mers; for AGGTAAAA it is 0.085 % of ANNNNAAN 8-mers.
With ACGTCAAG, the binding signal is 0.0198 % of ANNNNAAN 8-mers.
The same measure, in the same setting: with AAGACAAC the figure was 0.0157 % of ANNNNAAN 8-mers; with AGATTAAT, 0.106 % of ANNNNAAN 8-mers; with ATTTTAAG, 0.101 % of ANNNNAAN 8-mers.
ACTTCAAA: the binding signal was 0.0256 % of ANNNNAAN 8-mers.
The same measure, in the same setting: the figure for AATCCAAG is 0.0371 % of ANNNNAAN 8-mers; for AGGGCAAG it is 0.0363 % of ANNNNAAN 8-mers; for AGGGGAAA it is 0.0826 % of ANNNNAAN 8-mers.
Same read-out and setting: the figure for ACCGCAAA is 0.0124 % of ANNNNAAN 8-mers; for ATCGCAAA it is 0.0413 % of ANNNNAAN 8-mers.
Take AAGGAAAC: the binding signal was 0.038 % of ANNNNAAN 8-mers.
Same read-out and setting: the figure for ATTTCAAT is 0.142 % of ANNNNAAN 8-mers; for ACCAGAAA it is 0.0157 % of ANNNNAAN 8-mers.
Regarding ATTGTAAT, the binding signal is 0.137 % of ANNNNAAN 8-mers.
On the same count and under the same terms, with ACATGAAC the figure was 0.019 % of ANNNNAAN 8-mers; with ACGAGAAG, 0.0347 % of ANNNNAAN 8-mers; with ATATAAAT, 0.116 % of ANNNNAAN 8-mers.
Consider AAACTAAA, for which the binding signal is 0.0471 % of ANNNNAAN 8-mers.
For the sequence ACACTAAT, the binding signal was 0.0438 % of ANNNNAAN 8-mers.
For AACGTAAG, the binding signal was 0.0305 % of ANNNNAAN 8-mers.
Regarding AGGCAAAA, the binding signal was 0.204 % of ANNNNAAN 8-mers.
The same measure, in the same setting: the figure for ACTGAAAC is 0.0173 % of ANNNNAAN 8-mers.
Same read-out and setting: with ACGTTAAC the figure was 0.0289 % of ANNNNAAN 8-mers; with AACATAAG, 0.0396 % of ANNNNAAN 8-mers.
Same read-out and setting: the figure for ATTTGAAC is 0.0553 % of ANNNNAAN 8-mers; for ACACCAAA it is 0.0149 % of ANNNNAAN 8-mers; for AAGCCAAT it is 0.0272 % of ANNNNAAN 8-mers.
